The values that follow come from PubChem BioAssay AID2315 (National Center for Advancing Translational Sciences (NCATS), 2010).

By inhibition is commonly meant the relative decrease from the control value, in per cent.

Several values for one entry are separate records, joined by “and”; a condition that tells them apart may be missing. Equal values may be shown once. Screen size: about 290,000 compounds; about 27,000 (9.3%) were called active. The sample holds actives, similar compounds and a random draw of the others, so the mix is not that of the screen. Unmarked numbers belong to inactive results. Rule as the data show it: active = inhibition mostly above about 28% (no sharp cut-off); inactive = mostly below about 43%.

A short description of the assay: A qHTS for Small Molecule Inhibitors of Shiga Toxin. Also: 0% is about no effect. The note with it: Vero cells, Shiga toxin protein synthesis inhibition reporter; at 38.7 µM, stronger effect = higher value. (In general: qHTS replaces the single test concentration by a dilution series.)
Regarding `CC(=O)c1ccc(S(=O)(=O)N(C)CCCC(=O)N(C)Cc2ccccc2F)cc1`, the inhibition was -5.36%.
In the case of `CCN1C(=NCCc2cccnc2)N[C@@H](c2ccccc2)C(C(=O)OC)=C1C` it was -1.87% and -4.64%.
Then `COc1ccc(NS(=O)(=O)c2ccc(NC(C)=O)cc2)cc1OC`, with -6.59%; and `CCc1cc2c(=O)c(-c3ccon3)c(N)oc2cc1OC`, with 82.2% (active).
In the case of `COc1ccc(CCNC(=O)CCCCCNC(=O)N2CCn3c2nc2ccccc23)cc1OC` it was 4.93%; in that of `CCN(CC)c1ccc(C(=O)N/N=C(\C)c2cccc(OC)c2)cc1`, 22.3%.
For `COc1ccccc1C1CCN(C(=S)Nc2ccc(Br)cc2)CC1`, the inhibition is 47.5% (active).
Regarding `CCC(C)c1ccccc1NC(=O)CN(C)CC(=O)Nc1ccccc1SC` (configuration not stated), the inhibition is -5.67%.
In the case of `COc1cc([N+](=O)[O-])cc([N+](=O)[O-])c1NC(=O)N1CCOCC1` it was -11.6%.
In the case of `O=C(Nc1ccccc1)/C(=C/c1ccc([N+](=O)[O-])cc1)NC(=O)c1ccccc1` it was 0.876%.
Regarding `C=CCNc1nc(Nc2ccc(Cl)cc2)nc(OC)n1`, the inhibition is 71.3% (active).
Then `CCCOC(=O)c1[nH]c2c(c1C)C(=O)CC(c1cccs1)C2` (configuration not stated), with -12.4%; and `Cc1ccc(-c2ccc(/C=N/NC(=O)CN3CCOCC3)o2)cc1[N+](=O)[O-]`, with -4.74%.
Then `COC(=O)c1cccc(N2C(=O)C3C4C=CC(CC4)C3C2=O)c1` (configuration not stated), with 0.962%; and `C=CCn1c(CNC(=O)c2ccco2)nnc1SCC(=O)c1ccc(OC)cc1`, with -12.2%.
In the case of `CC(C)CCC(C)NC(=O)c1ccc2nccnc2c1` (configuration not stated) it was 95.5% (active); in that of `Nc1c(C(=O)c2cccs2)sc2nsc(SCCN3CCCCC3)c12`, 45.8% (active); in that of `CS(=O)(=O)N1CCN(c2cccc(Cl)n2)CC1`, -4.33%.
In the case of `O=C(Cc1ccccc1)Nc1cccc(NC(=O)c2ccccc2)c1`, the inhibition was -14.6%.
In the case of `COc1cccc(NCCC(=O)c2cccc([N+](=O)[O-])c2)c1` it was 67.3% (active); in that of `CC(=O)Oc1ccc(C(=O)Nc2nccs2)cc1`, 45.7% (active); in that of `C/C(=N\OCC(=O)Nc1ccc(Br)cc1)c1cccs1`, 40.3%.
In the case of `C#CC(CCN1CCCCC1)(OC)c1ccccc1` (configuration not stated) it was -17.9%; in that of `CCNC(=S)NNC(=O)c1ccc2ncccc2c1`, 38%; in that of `CCOC(=O)C1C(c2ccc(Cl)cc2)NC(=S)NC1(O)C(F)(F)F` (configuration not stated), -9.88%.
Then `Cc1cc(C(F)F)nn1CC(=O)NC1CCCCCC1`, with -2.84%; and `Nc1cccc2c1C(=O)N(Cc1nnc(-c3ccccc3Br)o1)C2=O`, with 18.9%; and `COc1cc(NC(=O)c2ccc3c(c2)OCO3)ccc1NC(=O)c1cccs1`, with 55.9% (active).
On to `CS(=O)(=O)N(CC(=O)N1CCCCCC1)c1cccc(Cl)c1Cl`, for which the inhibition is -8.4%.
With `O=C(Nc1nnc(C2CC2)s1)C1=NN(C2CCS(=O)(=O)C2)C(=O)CC1` (configuration not stated), the inhibition is -18%.
Then `CCOC(=O)N1CCN(S(=O)(=O)c2ccc(Br)cc2)CC1`, with 9.83%; and `CC1CCCN(CCCNC(=O)CN2C(=O)COc3ccc(S(=O)(=O)N4CCOCC4)cc32)C1` (configuration not stated), with -5.12%; and `O=C(NC1CC1)c1cccc(Br)c1`, with 23.6%.
Then `Cc1ccc(OCCOc2cccc(/C=N/NC(N)=O)c2)cc1`, with 56.6% (active).
Then `Cc1nc(C)c(C(=O)Nc2ccc(C)c(F)c2)o1`, with 0.239%; and `C=CCNC(=O)COc1coc(CN2CCN(Cc3ccccc3)CC2)cc1=O`, with -1.93%.
Take `COc1cc(-c2noc(C3CCCN(S(=O)(=O)c4cccc(Cl)c4)C3)n2)cc(OC)c1OC` (configuration not stated): the inhibition is -8.14%.
Then `O=C(O)c1ccccc1-c1ccccc1C(=O)NCCc1ccccc1`, with 23.5%; and `CCOc1ccc(N=Cc2c(O)n(-c3cccc(C)n3)c(=O)c3ccccc23)cc1`, with -15.9%; and `CCOC(=O)c1c(S(=O)(=O)Nc2ccc(CN3CCC(C)CC3)cc2)c(C)n(C)c1C`, with -3.73%.
Then `Cc1ccc(/C=N/NC(=O)CN2CCN(Cc3ccccc3)CC2)s1`, with 14.8%.
In the case of `N=C1C(c2nc3ccccc3s2)=C(O)CN1NC(=O)c1ccc([N+](=O)[O-])cc1` it was 49.3% (active); in that of `CCc1ccnc(NC(=O)Nc2ccc(OCc3ccccc3)cc2)c1`, 17.6%.
As to `COc1ccc(/C=N/N(C)C2=NS(=O)(=O)c3ccccc32)cc1OC`, the inhibition is -11.4%.
`Cc1cccc(NS(=O)(=O)c2ccc(-c3cnc(C4CC4)o3)cc2)c1`: the inhibition is 14.4%.
Then `Oc1ccc(/C=N/NC2=NCCCCC2)c(O)c1`, with 97.5% (active); and `CCOC(=O)c1[nH]c2ccc(OC)cc2c1NC(=O)CCN1CCN(Cc2ccccc2)CC1`, with -3.91%; and `COc1cccc(NC(=O)N2C3CCCC2CC(NC(C)=O)C3)c1` (configuration not stated), with -2.41%.
As for `O=C(/C=C/c1ccc(F)cc1)NCCNC(=O)/C=C/c1ccc(F)cc1`, the inhibition was -7.35%.
Then `CCCc1nc2ccccc2c(C(=O)OCC(=O)c2ccc3c(c2)NC(=O)CO3)c1CC`, with 7.85%.
For the compound `Cc1cc(-c2n[nH]c(=S)n2/N=C/C(Br)=C/c2ccccc2)n[nH]1`, the inhibition was 91.5% (active).
In the case of `CN1C(=O)C(CC(=O)Nc2ccccc2)S/C1=N/c1nccs1` (configuration not stated) it was -5.12%; in that of `CN(C)S(=O)(=O)c1cccc(NC(=O)Cc2ccsc2)c1`, -2.02%; in that of `Cc1cc(C)cc(NS(=O)(=O)c2ccc(F)cc2)c1`, 8.8%.
Take `Cc1c(NC(=S)NCc2ccc(F)cc2)cccc1[N+](=O)[O-]`: the inhibition is -13.6%.
In the case of `O=C(c1cc2cc(Br)cc(Br)c2oc1=O)N1CCOCC1`, the inhibition was 11.8%.
Consider `Nc1ccc(SCCN2C(=O)c3ccccc3C2=O)cc1`, for which the inhibition was 85% (active).
Turning to `Cc1cc(/C=C2/NC(=O)NC2=O)c(C)n1-c1cccnc1`, the inhibition is 44.4%.
In the case of `COc1ccc(N(Cc2cc3cc(OC)ccc3[nH]c2=O)S(C)(=O)=O)cc1` it was -19.8%; in that of `CC(=O)N(Cc1cc(=O)[nH]c2ccccc12)c1ccc(C)cc1C`, -8.12%.
In the case of `O=C(Nc1ccon1)c1cccc(Cl)c1` it was 5.52%.
On to `O=C(O)c1ccccc1NC(=O)c1ccccc1-c1ccccc1C(=O)O`, for which the inhibition is -1.49%.
Then `COc1ccc(NC(=O)C2CCCN(S(=O)(=O)c3cccc4cccnc34)C2)cc1` (configuration not stated), with -1.64%; and `CCCCCC(=O)Nc1ccc(-c2cn3cccnc3n2)cc1`, with 64.5%.
`O=C(Nc1cccc(F)c1)[C@@H]1CCCN1`: the inhibition is 3.23%.
In the case of `O=C(Nc1ccc2c(c1)OCCO2)C1CCCN(c2ncccn2)C1` (configuration not stated) it was 66.6% (active); in that of `COC(=O)[C@@H]1CCCN1C(=O)c1cc(COc2cccc3cccnc23)on1`, 18.1%; in that of `CC(=NCc1ccco1)c1c(C(F)(F)F)[nH]n(-c2nc3ccccc3s2)c1=O`, 122% (active).
Take `C/[N+]([O-])=C\c1ccc([N+](=O)[O-])o1`: the inhibition was -7.77%.
Then `Cc1ccc(S(=O)(=O)CC(=O)NC(C)c2ccccc2)cc1` (configuration not stated), with -1.44%.
Then `COc1ccc(OC)c(C(=O)NC(CC(N)=O)c2ccc(N3CCC(N4CCCCC4)CC3)c([N+](=O)[O-])c2)c1` (configuration not stated), with -6.13%; and `C=CCc1ccccc1OCC(=O)N/N=C/c1ccccc1OCC`, with 13.2%.
In the case of `Cc1cc(C)cc(NC(=O)CSc2ccccc2)c1` it was 29.4%.
Take `O=C(COc1ccc2c(c1)CCC2)N1CCN(c2ccc(F)cc2)CC1`: the inhibition was -11.3%.
As for `CC(C)NS(=O)(=O)c1ccc(NC(=O)c2cccnc2)cc1`, the inhibition is -10.5%.
In the case of `CCOC(=O)C(CC)/C(C)=N\NC(=O)c1cccc(C)c1` (configuration not stated) it was 66.3% (active).
Regarding `CN(Cc1ccccc1)S(=O)(=O)c1nnc(NC(=O)c2ccccc2F)s1`, the inhibition is -6.12%.
Take `O=C(O)c1ccc(S(=O)(=O)N2CCC(Cc3ccccc3)CC2)cc1`: the inhibition was -10.1%.
Then `CN(CC(=O)Nc1ccc(Cl)cc1)C(=O)CNC(=O)c1ccc2ccccc2c1`, with 121% (active); and `Cc1ccc(C)c(OCCC(=O)OCC(=O)N2CCN(c3ccccc3)CC2)c1`, with -5.02%.
In the case of `CC(C)CC(=O)N1CCN(Cc2ccccc2Br)CC1` it was 15.6%; in that of `CC(C)/C=N/NC(=O)c1cc(Br)ccc1O`, 30.6%; in that of `O=C(NCc1ccc2c(c1)OCO2)C(=O)NCC1OCCN1S(=O)(=O)c1ccc(F)cc1` (configuration not stated), -4.86%.
Then `Cc1cc(SCc2c(F)cccc2Cl)nc(=O)[nH]1`, with 5.47%; and `CC1(C(=O)O)CCC(C(=O)Nc2ccc(Cl)c(Cl)c2)C1(C)C` (configuration not stated), with -2.66%.
Regarding `COc1ccc(N(CC(=O)N2CCCCCC2)S(=O)(=O)c2ccccc2)cc1`, the inhibition was 32.1%.
Then `O=C(NCc1ccco1)/C(=C/c1cccc([N+](=O)[O-])c1)NC(=O)c1ccco1`, with -2.89%; and `O=C(Nc1nnc(-c2ccccc2F)s1)c1ccccc1F`, with 58% (active).
Then `O=C(NCc1ccco1)/C(=C\c1cccc([N+](=O)[O-])c1)NC(=O)c1ccco1`, with 2.57%; and `CCn1ccnc1CN(C)Cc1nc(-c2ccc3c(c2)OCO3)no1`, with 50.1% (active); and `COc1ccc(-c2nn(-c3ccccc3)cc2C(=O)Nc2nccs2)cc1OC`, with 12.9%.
In the case of `NS(=O)(=O)c1cccnc1Nc1cccc(Cl)c1` it was 15.1%; in that of `CC1(c2ccc(Cl)cc2)NC(=O)N(CC(=O)c2ccc3c(c2)OCO3)C1=O` (configuration not stated), 1.96%; in that of `COc1cccc(/C=N/NC(=O)c2[nH]nc3c2CCc2ccccc2-3)c1O`, 12.7%.
For the compound `O=C(O)c1ccccc1-c1ccccc1C(=O)Nc1ccccc1Br`, the inhibition was 10.4%.
`Cc1ccc(S(=O)(=O)Nc2ccc3ncccc3c2)cc1`: the inhibition was -8.08%.
On to `Cc1csc(NC(=O)Nc2ccccc2[N+](=O)[O-])n1`, for which the inhibition is 67.7% (active).
